Out of some 16,000 compounds screened, about 4,000 (25%) were called active. Roughly 26% stayed inconclusive and do not appear here. The call rests on the fitted dose curve; in most records, active means well fitted curve in the direction sought with a large enough effect; inconclusive means small, poorly fitted or top-dose-only effect, or effect the other way; inactive means no such curve, though single readings can be large or run the other way. The list is a sample of the results. Square brackets hold non-standard residues; d marks the D form. Peptide text beside a SMILES is read from it.
The compounds below were run against Cytochrome P450 2C9 (Homo sapiens) (UniProt P11712) (assay: Cytochrome panel assay with activity outcomes). Conditions: recombinant CYP, pro-luciferin dealkylation, luminescence, p450-cyp2c9; series mostly up to 57.1 µM; activity, negative = inhibition: at the top concentration.
Chain of Cytochrome P450 2C9 (Homo sapiens) (P11712 whole entry, looked up): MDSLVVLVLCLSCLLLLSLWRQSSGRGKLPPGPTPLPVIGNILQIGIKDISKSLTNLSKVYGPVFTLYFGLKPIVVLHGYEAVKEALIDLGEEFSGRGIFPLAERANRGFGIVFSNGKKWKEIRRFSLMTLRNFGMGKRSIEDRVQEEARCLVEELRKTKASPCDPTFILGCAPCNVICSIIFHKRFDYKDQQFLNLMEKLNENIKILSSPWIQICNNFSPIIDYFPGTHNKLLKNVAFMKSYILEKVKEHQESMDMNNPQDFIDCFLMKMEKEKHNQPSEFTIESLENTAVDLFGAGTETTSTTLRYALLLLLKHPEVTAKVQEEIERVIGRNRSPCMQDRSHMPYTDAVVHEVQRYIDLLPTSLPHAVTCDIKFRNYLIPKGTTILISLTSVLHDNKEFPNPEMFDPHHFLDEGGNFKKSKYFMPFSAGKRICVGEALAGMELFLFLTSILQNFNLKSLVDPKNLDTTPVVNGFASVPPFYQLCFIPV
`O=C1[C@@H]2[C@H]3[C@H](O)[C@H](O)C/C(=N/OCc4ccccc4)[C@H]3CC[C@H]2C(=O)N1c1ccc(F)cc1F` was tested, and the activity, negative = inhibition was 12.6% [at 11.4 µM] (inactive). With `Cc1ccc(OCC(=O)N/N=C\c2c(C)n(C)c3ccccc23)c([N+](=O)[O-])c1` the “activity, negative = inhibition” value was -12% (inactive). With `O=c1c(C=Nc2ccc(Oc3ccccc3)cc2)c[nH]n1-c1cccc(Cl)n1` the AC50 was 6.31 µM (active). For `Cc1cccc(C)c1NC(=O)N1CCC(N2CCCCC2)CC1`, the “activity, negative = inhibition” value was 18.1% (inactive). In the case of `O=C1C(O)=C(O)C(=O)C(O)=C1O`, the activity, negative = inhibition is reported as 3.72% [at 25.6 µM] (inactive). `N#CCCn1c(=O)c(-c2cccs2)nc2cnc(Nc3ccccc3)nc21` was tested, and the “activity, negative = inhibition” value was 2.54% (inactive). In the case of `O=c1c(-c2cc(F)cc(F)c2)nc2cnc(N3CCNCC3)nc2n1C1CC1`, the AC50 is reported as 0.158 µM (active). `O=C(N/N=C/c1c[nH]c2ccccc12)c1ccn(Cc2ccc(Cl)cc2Cl)n1` was tested, and the AC50 was 1.26 µM (active). For `O=C(O)/C=C\C(=O)Nc1ccc2c(c1)C(=O)c1cc(F)ccc1-2`, the activity, negative = inhibition was -23.6% [at 11.4 µM] (inactive). With `Cc1nnc(NC(=O)CSc2ncnc3c2cnn3-c2ccccc2C)s1` the “activity, negative = inhibition” value was -21.4% (inactive). For `CN(C)c1ccc(-c2ccc3ncnc(N(C)C)c3c2)cc1`, the activity, negative = inhibition was -17.4% [at 2.29 µM] (inactive). In the case of `O=C(OC(C(=O)NC1CCCC1)c1ccncc1)C1=Cc2ccccc2OC1` (configuration not stated), the AC50 is reported as 2.82 µM (active). For `CC1=CC(=C2C(=O)c3ccccc3C2=O)C=C(C)O1`, the AC50 was 2.51 µM (active). `COc1cccc(Cn2c(=O)c(-c3cccc(C#N)c3)nc3cnc(OC)nc32)c1` was tested, and the AC50 was 12.6 µM (active). For `O=S(=O)(c1ccc(Cl)cc1)c1cnc(-c2cccnc2)nc1-c1ccccc1`, the “activity, negative = inhibition” value was -6.19% (inactive). With `Cc1ccc(-c2csc(N3CCC(NS(=O)(=O)c4ccc5c(c4)OCCO5)CC3)n2)cc1` the AC50 was 3.55 µM (active). `CN(C)CCOC(=O)[C@@H](c1ccccc1)C1(O)CCCC1` was tested, and the activity, negative = inhibition was 0.789% [at 25.6 µM] (inactive). With `CCOC(=O)N/N=C1/C[C@@H](O)[C@@H](O)[C@@H]2[C@@H]3C(=O)N(Cc4ccc5c(c4)OCO5)C(=O)[C@H]3CC[C@@H]12` the activity, negative = inhibition was 1.72% [at 11.4 µM] (inactive). With `O=C(C(NS(=O)(=O)c1cccs1)c1ccccc1)N1CCN(c2ccccc2)CC1` (configuration not stated) the AC50 was 8.91 µM (active). For `O=C(O)C1(C(=O)O)CCN(S(=O)(=O)c2ccccc2)CC1`, the activity, negative = inhibition was -9.03% [at 11.4 µM] (inactive). `COCCn1c(=O)cnc2cnc(Nc3ccccc3)nc21` was tested, and the “activity, negative = inhibition” value was -24.6% (inactive). In the case of `O=c1c(Oc2ccccc2Br)c(C(F)(F)F)oc2c(CN3CCCC3)c(O)ccc12`, the “activity, negative = inhibition” value is reported as -21.2% (inactive). In the case of `O=C(CCCCCn1c(=S)[nH]c2cc3c(cc2c1=O)OCO3)N1CCN(C2CCCCC2)CC1`, the AC50 is reported as 1.12 µM (active). In the case of `Cc1ccccc1OCCNc1ccc(C(F)(F)F)cc1[N+](=O)[O-]`, the AC50 is reported as 3.55 µM (active). In the case of `CC(=O)Nc1ccc([N+](=O)[O-])cn1`, the “activity, negative = inhibition” value is reported as 9.45% (inactive). With `COCCNc1ncnc2ccc(-c3ccccc3CN(C)C)cc12` the activity, negative = inhibition was 25.7% [at 2.29 µM] (inactive). With `Cc1ccc(N(C(=O)C(F)(F)F)C(C(=O)NC2CCCCC2)c2cccs2)cc1C` (configuration not stated) the “activity, negative = inhibition” value was -17.9% (inactive). `O=C(O)[C@@H](O)c1ccc(F)cc1` was tested, and the activity, negative = inhibition was -3.58% [at 11.4 µM] (inactive). With `COc1ccc(-c2nc(-c3ccccc3)c(-c3cc([N+](=O)[O-])ccc3C)[nH]2)cc1O` the AC50 was 10 µM (active). In the case of `Cc1cc(-c2cccc([N+](=O)[O-])c2)nc2ccc3ccccc3c12`, the “activity, negative = inhibition” value is reported as -22.9% (inactive). In the case of `CCOC(=O)c1cnc(-c2ccccc2)nc1Oc1ccccc1`, the AC50 is reported as 6.31 µM (active). For `Cc1nn(-c2ccccc2)c2c1C(=O)N(Cc1ccccc1)C(=O)C(C)(C)C2`, the AC50 was 17.8 µM (active). In the case of `c1ccc2c(c1)c1ccccc1n2Cn1c2ccccc2c2ccccc21`, the activity, negative = inhibition is reported as -11.7% [at 11.4 µM] (inactive). With `CN(C)Cc1ccccc1-c1cc(NCc2ccccc2)ncn1` the activity, negative = inhibition was -1.3% [at 2.29 µM] (inactive). In the case of `CCCCc1ccc(NC(=S)NCc2cccs2)cc1`, the AC50 is reported as 12.6 µM (active). `Nc1ccc(S(=O)(=O)NC(=O)c2ccccc2)cc1` was tested, and the activity, negative = inhibition was -4.1% [at 25.6 µM] (inactive). `Brc1ccc([C@H]2CN3CCSC3=N2)cc1` was tested, and the “activity, negative = inhibition” value was -16% (inactive). For `COc1ccc2cc3cc(C(=O)NCc4ccc5c(c4)OCO5)oc3nc2c1`, the AC50 was 4.47 µM (active). With `O=C1C2C3C=CC(C2C(=O)N1CN1CCOCC1)C1C2C(=O)N(CN4CCOCC4)C(=O)C2C31` (configuration not stated) the activity, negative = inhibition was -4.42% [at 11.4 µM] (inactive). For `O=S(=O)(c1ccccc1)N1CCC2(CCN(Cc3nccs3)CC2)CC1`, the “activity, negative = inhibition” value was -24.4% (inactive). `CO[C@@H]1COC(=O)C/C=C\[C@H](C)COC(=O)[C@H](C)NC(=O)C/C=C\[C@H]1C` was tested, and the activity, negative = inhibition was -7.79% [at 11.4 µM] (inactive). In the case of `CC(=O)Nc1cc(C(F)(F)F)ccc1Oc1cccc(Br)c1`, the AC50 is reported as 3.98 µM (active). With `O=c1cnc2cnc(N3CCOCC3)nc2n1C1CC1` the “activity, negative = inhibition” value was -8.29% (inactive). For `NCC(=O)N[C@H](CO)C(=O)O` (H-Gly-[dS]-OH), the activity, negative = inhibition was 12.1% [at 11.4 µM] (inactive). With `Cn1c(=O)c(-c2ccc(Cl)cc2)nc2cnc(Oc3ccccc3)nc21` the “activity, negative = inhibition” value was -2.59% (inactive). `CCN(CC)CCN1C(=O)c2cccc3cc(N)cc(c23)C1=O` was tested, and the activity, negative = inhibition was 13.4% [at 11.4 µM] (inactive). `Cc1ccc(C)c(NC(=O)NCc2ccc(Cl)cc2)c1` was tested, and the activity, negative = inhibition was -2.65% [at 11.4 µM] (inactive).
On the % scale 0 is the no-effect control and ±100 the full control effect.
